Results on 37 compounds are retold here after PubChem BioAssay (NCI).

“And” between values parts separate entries of the source, which are not always exact repeats. Identical values can stand only once. About 83,000 compounds went through this panel and 20% of them were active in at least one assay; those are over-represented in the sample as a whole.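 How to read the values: 0–100, growth inhibition (40 = 60% inhibited); 0, no net growth; -100 to 0, cell death (-40 = 40% of starting cells died; -100 = all dead).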 The source made the active and inactive calls. Rule for the calls: active = growth percent below 10; inactive = the rest.

In the first experiment the test system is MCF7 breast. In words: NCI-60 one-dose screen, 48 h (100 = growth as untreated, 0 = no growth, -100 = all killed). The note with it: 10 µM unless noted.
Regarding `COc1cc(Cl)cc(-c2nn(C(=O)NS(=O)(=O)c3ccc(Cl)cc3)cc2-c2ccncc2)c1`, the growth is 102% (inactive).
Still for that read-out and setting: then `C[C@@H]1O[C@@H](O[C@H]2[C@@H](OC(=O)[C@]34CCC(C)(C)C[C@H]3C3=CC[C@@H]5[C@@]6(C)C[C@H](O)[C@H](O[C@@H]7O[C@H](CO)[C@@H](O)[C@H](O)[C@H]7O)[C@@](C)(CO)[C@@H]6CC[C@@]5(C)[C@]3(C)C[C@H]4O)OC[C@@H](O)[C@@H]2O)[C@H](O)[C@H](O[C@@H]2OC[C@@H](O)[C@H](O[C@@H]3OC[C@](O)(CO)[C@H]3O[C@@H]3OC[C@@H](O)[C@H](O)[C@H]3O)[C@H]2O)[C@H]1O[C@@H]1OC[C@](O)(CO)[C@H]1O`, with 68.9% (inactive); and `Cc1c(O)c(O)cc2c3c(oc12)CC(c1ccc2c(c1)OCO2)CC3=O` (stereo unspecified), with 73.6% (inactive).
Consider `COc1cc(F)c(/C=C/c2cc(/C=C/c3cc(OC)c(OC)cc3F)n(-c3cc(F)cc(F)c3)n2)cc1OC`, for which the growth was 8.88% (active).
Consider `CN1CCN(CCCN2c3ccccc3Sc3ccc(Cl)cc32)CC1`, for which the growth was 37.2% (inactive) and 63.8% (inactive).
The same measure, in the same setting: in the case of `O=C(N=Nc1c(O)[nH]c2ccccc12)Nc1ccccc1Cl` it was 19.8% (inactive).
Regarding `OCCN1CCN(CC/C=C2\c3ccccc3Sc3ccc(Cl)cc32)CC1`, the growth is 17.3% (inactive) and 4.22% (active).
On the same count and under the same terms, in the case of `COc1nc2ccc(C)cc2cc1/C=[N+](\[O-])c1ccccc1` it was 58.6% (inactive); in that of `O=C(CCN1CCOCC1)Nc1cccc(-n2cc(-c3ccncc3)c(-c3ccc(Cl)c(O)c3)n2)c1`, 11.4% (inactive); in that of `CN1CCN(c2ccc(Nc3ncc(C(N)=O)c(NCCCNC(=O)C4CCC4)n3)cc2)CC1`, 48.9% (inactive).
Still for that read-out and setting: in the case of `CN(C)c1ccc2nc3ccc(=O)cc-3sc2c1` it was -1.53% (active) and 1.73% (active); in that of `CC(=O)N1N=C(c2ccc(Nc3nc(Nc4ccc(F)cc4)nc(Nc4ccc(F)cc4)n3)cc2)CC1c1ccccc1` (stereo unspecified), 66.2% (inactive); in that of `C/C=C(\C)C(=O)N[C@H]1CC[C@]2(C)C3CC[C@@]4(C)C(CC[C@@H]4C(C)N(C)C)C3CCC2[C@H]1OC(C)=O` (stereo partly specified), -27% (active).
On to `Cc1ccc(-c2nc3nc(-c4ccc(Cl)cc4)nc(N4CCCNCC4)c3o2)cc1`, for which the growth was -79.4% (active).
The same measure, in the same setting: in the case of `Nc1n[nH]c2cccc(C#Cc3cccc(NC(=O)c4ccc(N5CCOCC5)c(C(F)(F)F)c4)c3)c12` it was 25.6% (inactive).
The same measure, in the same setting: in the case of `O=C1C(c2c[nH]c3ccccc23)=C(c2coc3cc(Br)ccc23)C(=O)N1O` it was 80.6% (inactive); in that of `Cc1cc(N2CCCCC2)nc(NCc2cc(Nc3ccnc4cc(Cl)ccc34)ccc2F)n1`, -37.5% (active).
Still for that read-out and setting: in the case of `CC1(C)C(N)=Nc2cc(OCCCN3Cc4ccc(OCCc5cn(CC(=O)N6CCC(CCN7CCCC7)CC6)nn5)cc4C3)c(OCC3CC3)cc21` it was 89.3% (inactive).
Turning to `CS(=O)(=O)Nc1cc(-c2ccc3ncnc(Nc4ccc(F)c(Cl)c4)c3c2)cnc1Cl`, the growth is 5.44% (active).
On the same count and under the same terms, then `Cc1cnc(C(=O)NNc2nc3sc4c(c3c(=O)[nH]2)C(C)CCC4)cn1` (stereo unspecified), with 13.9% (inactive).
On the same count and under the same terms, in the case of `Cn1cc2c(=O)nc3c(-c4nc5ccccc5[nH]4)n[nH]n3c2n1` it was 65.7% (inactive); in that of `Cc1ccc(-c2nc3nc(-c4ccc(F)cc4)nc(N4CCCNCC4)c3o2)cc1`, -72.4% (active); in that of `COc1ccc2c(c1)c(-c1nc(-c3c[nH]c4c(Cl)nccc34)cs1)cn2C`, 8.44% (active).
As to `Cc1nc2sc(C(=O)Nc3cccc4ncccc34)c(N)c2cc1C(C)O` (stereo unspecified), the growth is 38.4% (inactive).
Still for that read-out and setting: then `N=C(N)c1ccc(-c2ccc(-c3ccc(F)cc3)s2)nc1`, with 21.9% (inactive).
Take `CN(C)CCCn1c2nc(=O)[nH]c(=O)c-2nc2cc(Cl)c(Cl)cc21`: the growth is 4.93% (active).
The same measure, in the same setting: in the case of `Brc1ccc(/C=C(/C2=NCCN2)n2ccc3ccccc32)cc1` it was 30.2% (inactive).
As to `CCOC(=O)c1c(-c2ccc(OC)cc2)c(C#N)c2c(C#N)c(N)nn2c1N`, the growth is 13.2% (inactive).
Turning to `COc1ccc(S(=O)(=O)Nc2cc(Sc3cccc4cccnc34)c(O)c3ccccc23)cc1`, the growth is -50.5% (active).

The test system of another experiment is HCT-116 colon. Described as above. The settings on record: 10 µM unless noted.
In the case of `NC1=CC(=O)c2cccnc2C1=O`, the growth is -56.4% (active).
With `Cn1c(=O)c2c(nc(Nc3cc(=O)[nH]c(=O)[nH]3)n2Cc2ccccc2)n(C)c1=O`, the growth is 94.2% (inactive).
In the case of `O=C(c1ccc(Nc2nccc(NCCCNc3ccnc4cc(Cl)ccc34)n2)cc1)N1CCCCC1`, the growth was 26.7% (inactive).
On the same count and under the same terms, in the case of `COc1c(NC=O)c2c(c([N+](=O)[O-])c1OC)C(=O)OC2` it was 108% (inactive) and 106% (inactive).
As for `COc1ccc(Cl)cc1Nc1nc(C(F)(F)F)ccc1C(=O)N/N=C/c1ccc(N(C)C)cc1`, the growth is 80.3% (inactive).
Same read-out and setting: in the case of `CC1=C2[C@@H](CC1)[C@]1(C)O[C@@](C3CC3)(C[C@H]1OC(=O)CO)[C@H]2OC(=O)/C=C/c1ccccc1` it was 89.4% (inactive).
The same measure, in the same setting: in the case of `CC/C=C\C/C=C\C[C@H](O)C/C=C1/C(=O)C=C[C@@H]1C/C=C\CCCC(=O)OC` it was -63.8% (active).
With `Cc1[nH]c(C(=O)Nc2nc3ccc(NC(=O)CCN)cc3s2)c(Cl)c1Cl`, the growth was 59.9% (inactive).
Same read-out and setting: then `COc1cc(Cl)cc(-c2nn(C(=O)NS(=O)(=O)c3ccc(Cl)cc3)cc2-c2ccncc2)c1`, with 95.2% (inactive).
The same measure, in the same setting: then `C[C@@H]1O[C@@H](O[C@H]2[C@@H](OC(=O)[C@]34CCC(C)(C)C[C@H]3C3=CC[C@@H]5[C@@]6(C)C[C@H](O)[C@H](O[C@@H]7O[C@H](CO)[C@@H](O)[C@H](O)[C@H]7O)[C@@](C)(CO)[C@@H]6CC[C@@]5(C)[C@]3(C)C[C@H]4O)OC[C@@H](O)[C@@H]2O)[C@H](O)[C@H](O[C@@H]2OC[C@@H](O)[C@H](O[C@@H]3OC[C@](O)(CO)[C@H]3O[C@@H]3OC[C@@H](O)[C@H](O)[C@H]3O)[C@H]2O)[C@H]1O[C@@H]1OC[C@](O)(CO)[C@H]1O`, with 46.3% (inactive); and `Cc1c(O)c(O)cc2c3c(oc12)CC(c1ccc2c(c1)OCO2)CC3=O` (stereo unspecified), with 90.2% (inactive).
Consider `COc1cc(F)c(/C=C/c2cc(/C=C/c3cc(OC)c(OC)cc3F)n(-c3cc(F)cc(F)c3)n2)cc1OC`, for which the growth is 100% (inactive).
In the case of `CN1CCN(CCCN2c3ccccc3Sc3ccc(Cl)cc32)CC1`, the growth is 57.5% (inactive) and 70.6% (inactive).
On the same count and under the same terms, then `O=C(N=Nc1c(O)[nH]c2ccccc12)Nc1ccccc1Cl`, with 89.8% (inactive).
Turning to `OCCN1CCN(CC/C=C2\c3ccccc3Sc3ccc(Cl)cc32)CC1`, the growth is -59.8% (active) and -45.1% (active).
Still for that read-out and setting: then `COc1nc2ccc(C)cc2cc1/C=[N+](\[O-])c1ccccc1`, with 15.1% (inactive).
On the same count and under the same terms, then `O=C(CCN1CCOCC1)Nc1cccc(-n2cc(-c3ccncc3)c(-c3ccc(Cl)c(O)c3)n2)c1`, with 21.1% (inactive).
On the same count and under the same terms, in the case of `CN1CCN(c2ccc(Nc3ncc(C(N)=O)c(NCCCNC(=O)C4CCC4)n3)cc2)CC1` it was 43.2% (inactive); in that of `CN(C)c1ccc2nc3ccc(=O)cc-3sc2c1`, 2.57% (active) and 9.4% (active).
Consider `CC(=O)N1N=C(c2ccc(Nc3nc(Nc4ccc(F)cc4)nc(Nc4ccc(F)cc4)n3)cc2)CC1c1ccccc1` (stereo unspecified), for which the growth was 80.7% (inactive).
With `C/C=C(\C)C(=O)N[C@H]1CC[C@]2(C)C3CC[C@@]4(C)C(CC[C@@H]4C(C)N(C)C)C3CCC2[C@H]1OC(C)=O` (stereo partly specified), the growth was -83.3% (active).
The same measure, in the same setting: in the case of `Cc1ccc(-c2nc3nc(-c4ccc(Cl)cc4)nc(N4CCCNCC4)c3o2)cc1` it was -75.6% (active); in that of `Nc1n[nH]c2cccc(C#Cc3cccc(NC(=O)c4ccc(N5CCOCC5)c(C(F)(F)F)c4)c3)c12`, 2.84% (active); in that of `O=C1C(c2c[nH]c3ccccc23)=C(c2coc3cc(Br)ccc23)C(=O)N1O`, 96.7% (inactive).
Same read-out and setting: in the case of `Cc1cc(N2CCCCC2)nc(NCc2cc(Nc3ccnc4cc(Cl)ccc34)ccc2F)n1` it was -62.8% (active).
With `CC1(C)C(N)=Nc2cc(OCCCN3Cc4ccc(OCCc5cn(CC(=O)N6CCC(CCN7CCCC7)CC6)nn5)cc4C3)c(OCC3CC3)cc21`, the growth is 103% (inactive).
Turning to `CS(=O)(=O)Nc1cc(-c2ccc3ncnc(Nc4ccc(F)c(Cl)c4)c3c2)cnc1Cl`, the growth is 1.28% (active).
Still for that read-out and setting: then `Cc1cnc(C(=O)NNc2nc3sc4c(c3c(=O)[nH]2)C(C)CCC4)cn1` (stereo unspecified), with 22.5% (inactive); and `Cn1cc2c(=O)nc3c(-c4nc5ccccc5[nH]4)n[nH]n3c2n1`, with 80.6% (inactive); and `Cc1ccc(-c2nc3nc(-c4ccc(F)cc4)nc(N4CCCNCC4)c3o2)cc1`, with -87.2% (active).
Same read-out and setting: in the case of `COc1ccc2c(c1)c(-c1nc(-c3c[nH]c4c(Cl)nccc34)cs1)cn2C` it was 92.7% (inactive).
Same read-out and setting: in the case of `Cc1nc2sc(C(=O)Nc3cccc4ncccc34)c(N)c2cc1C(C)O` (stereo unspecified) it was 70.1% (inactive).
On to `N=C(N)c1ccc(-c2ccc(-c3ccc(F)cc3)s2)nc1`, for which the growth was 3.54% (active).
The same measure, in the same setting: then `CN(C)CCCn1c2nc(=O)[nH]c(=O)c-2nc2cc(Cl)c(Cl)cc21`, with -18.5% (active); and `Brc1ccc(/C=C(/C2=NCCN2)n2ccc3ccccc32)cc1`, with 52.9% (inactive).
Consider `CCOC(=O)c1c(-c2ccc(OC)cc2)c(C#N)c2c(C#N)c(N)nn2c1N`, for which the growth is 16% (inactive).
On the same count and under the same terms, in the case of `COc1ccc(S(=O)(=O)Nc2cc(Sc3cccc4cccnc34)c(O)c3ccccc23)cc1` it was -36.8% (active).
